# Assay outcomes (PubChem)
# Shown is part of a subset that was picked to be rich in hits.
# RECQ1 helicase: inhibitors of human RECQ1 DNA helicase; RECQ1 DNA unwinding, red fluorescence kinetic read; Potency, µM (series often up to 57.3 µM), usual class: inhibitors; actives 0.54% (n = 240,000); AID 2549; note: nearly all actives have a fitted effect of over 30% in size
#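 50 nM RECQ1T1 preincubated 15 min with compound in Tris pH 8.0 buffer with MgCl2, DTT, Tween-20 and 2.5 ug/ml poly(dI-dC); started with 200 nM TAMRA/BHQ-2 forked duplex and 2 mM ATP. Unwinding read as fluorescence (525/598 nm), two reads 2 h apart.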
# JMJD2E inh: inhibitors of human JMJD2E histone demethylase; B2RXH2; JMJD2E catalytic domain, FDH-coupled NADH fluorescence (FDH is formaldehyde dehydrogenase); Potency, µM (doses to about 57.1 µM), actives largely listed as inhibitors; actives 1.6% (n = 230,000); AID 2147; active = well fitted inhibition curve with a large enough effect, not every such curve was filed as active; inconclusive = small, poorly fitted or top-dose-only effect, or another doubt; inactive = no such curve, though single readings can be large or run the other way; note: nearly all actives have a fitted effect of over 50% in size
# BLM inh: Bloom syndrome helicase (human) inhibition. AID 2528. P54132. recombinant BLM DNA unwinding, fluorescence dequenching. Potency, µM (highest dose often 56.1 µM), actives largely listed as inhibitors. actives 0.2% (n = 350,000); note: nearly all actives have a fitted effect of over 35% in size
# L3MBTL1 inh: inhibitors of human L3MBTL1; AlphaScreen L3MBTL1–H3K9me1 peptide binding; Potency, µM (top dose mostly 57.1 µM), actives largely listed as inhibitors; actives 0.66% (n = 230,000); note: nearly all actives have a fitted effect of over 60% in size
# Target sequence (Q9Y468 whole entry, looked up): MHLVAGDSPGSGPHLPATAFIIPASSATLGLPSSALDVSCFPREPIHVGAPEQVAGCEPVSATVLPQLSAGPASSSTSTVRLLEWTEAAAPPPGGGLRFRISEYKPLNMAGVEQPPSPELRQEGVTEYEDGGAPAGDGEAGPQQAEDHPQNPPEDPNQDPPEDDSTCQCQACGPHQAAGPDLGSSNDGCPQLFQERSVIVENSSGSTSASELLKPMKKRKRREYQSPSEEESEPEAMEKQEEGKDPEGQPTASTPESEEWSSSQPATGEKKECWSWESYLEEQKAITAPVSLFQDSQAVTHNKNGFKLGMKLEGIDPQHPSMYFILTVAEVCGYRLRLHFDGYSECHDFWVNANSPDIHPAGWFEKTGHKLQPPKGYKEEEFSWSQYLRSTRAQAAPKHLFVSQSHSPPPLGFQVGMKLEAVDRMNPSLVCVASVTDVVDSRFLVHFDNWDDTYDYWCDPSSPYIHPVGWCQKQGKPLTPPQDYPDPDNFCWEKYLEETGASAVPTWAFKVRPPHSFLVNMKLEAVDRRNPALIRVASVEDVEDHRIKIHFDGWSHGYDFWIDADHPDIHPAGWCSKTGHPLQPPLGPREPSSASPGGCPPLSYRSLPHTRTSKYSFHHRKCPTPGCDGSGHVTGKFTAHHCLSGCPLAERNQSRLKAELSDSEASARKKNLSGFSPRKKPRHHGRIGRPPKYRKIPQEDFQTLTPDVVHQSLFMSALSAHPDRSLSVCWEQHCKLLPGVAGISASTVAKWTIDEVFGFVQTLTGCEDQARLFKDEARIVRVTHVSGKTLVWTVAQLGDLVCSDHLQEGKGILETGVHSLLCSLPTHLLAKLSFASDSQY
#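 Read-out is AlphaScreen signal from streptavidin donor and nickel chelate acceptor beads (10 ug/mL final each) bridging L3MBTL1 (50 nM) and biotinylated K9-monomethylated H3(1-15) peptide (75 nM), after 30 min compound exposure at room temperature.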
# GCN5L2 inh: blocks human GCN5L2 histone acetyltransferase; GCN5L2 HAT assay, ThioGlo1 CoA-SH fluorescence; actives 0.21% (n = 390,000); AID 504327; Q92830; Potency, µM (top dose mostly 58.9 µM), actives largely listed as inhibitors
#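 Fluorescence readout, Ex340nm/Em540nm: ThioGlo1 (50uM final) reacts with free CoA thiol released as 20nM GCN5L2 acetylates H3(1-25) peptide (75uM) using acetyl-CoA (70uM). Compound and enzyme sat 15 min beforehand; 20 min room-temperature reaction.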
# APE1 inh: inhibitors of human APE1 endonuclease | Potency, µM (highest dose often 65.8 µM), actives largely listed as inhibitors | AID 2517 | actives 0.35% (n = 350,000) | recombinant APE1, TAMRA/BHQ-2 abasic DNA cleavage fluorescence | P27695; note: nearly all actives have a fitted effect of over 55% in size
#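 Measures dequenching upon AP-site incision of a 5'-TAMRA/3'-BHQ-2 THF-containing duplex, 50 nM; human APE1 0.75 nM after 15 min room-temperature exposure to compound; kinetic three-point read at one-minute spacing.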
# A number is an active result; – = inactive; ? = inconclusive; · = not tested or not shown; ! = repeats disagree. Unless noted, calls come from the whole dose curve; as a rule, active = well fitted curve in the direction sought with a large enough effect; inconclusive = small, poorly fitted or top-dose-only effect, or another doubt; inactive = no such curve, though single readings can be large; an effect the other way counts as inactive or inconclusive.
SMILES,RECQ1 helicase,JMJD2E inh,BLM inh,L3MBTL1 inh,GCN5L2 inh,APE1 inh
COc1cccc(CNc2ccc(N3CCCCC3)cc2)c1OC,–,11µM,–,20µM,–,–
O=C(OCC(=O)N1CCc2ccccc2C1)c1cccc([N+](=O)[O-])c1,–,–,–,–,–,–
C/C(=N\NC(=O)CSCc1ccccc1Cl)c1cc(O)ccc1O,–,4.5µM,–,–,–,–
O=C(O/N=C/C1=C(Cl)c2ccccc2CC1)c1ccc(F)cc1,–,–,–,·,–,–
COc1cc2c(-c3ccc(O)cc3)nc3c(c(C)nn3-c3ccccc3)c2cc1OC,–,?,14.1µM,–,–,–
CCN(C(=O)CN1C(=O)COc2ccc(S(=O)(=O)N3CCOCC3)cc21)c1cccc(C)c1,·,·,–,·,–,·
CCOC(=O)c1c(C)[nH]c(C(=O)COC(=O)C2(C)CC2(Cl)Cl)c1C (centres undefined),–,–,–,·,–,?
COc1ccc(C2=CC3=C(Br)C(=O)C(C)(OC(=O)C4CCCC4)C(=O)C3=CO2)cc1 (centres undefined),–,–,–,·,–,–
O=C(N/N=C1/C(=O)c2cccc3cccc1c23)c1ccc(Cl)cc1,–,–,10µM,·,–,–
CCOC(=O)C1=C(CSc2nc(-c3ccccc3)ccc2C#N)OC(N)=C(C#N)C1c1ccccc1 (centres undefined),22µM,–,–,·,–,–
COc1ccc(/C=C(\C#N)c2nc3ccc(C)cc3[nH]2)cc1Oc1ccc(C(F)(F)F)cc1[N+](=O)[O-],–,–,–,–,2.8µM,–
O=C1Nc2ccccc2/C1=N\N=C\c1ccc(O)c(O)c1,–,7.9µM,?,?,–,?
S=c1nc[nH]c2nc[nH]c12,–,20µM,–,–,?,–
OCCN1CCN(C(c2cccs2)c2ccc3cccnc3c2O)CC1 (centres undefined),–,8.91µM,–,–,–,–
CCc1ccc(Nc2nnc(SCC(=O)NC(=O)CN3CCCC3=O)s2)cc1,·,·,·,–,–,13.4µM
O=C(Nc1nc(-c2ccccn2)cs1)c1ccccc1-n1cnnn1,–,?,–,20µM,–,–
Oc1cccc(O)c1,–,–,–,·,–,–
O=C(NCCN1C(=O)S/C(=C\c2ccc(Cl)cc2Cl)C1=O)C1=COCCO1,·,·,·,–,–,–
CN(C)Cc1cc(O)c(CN(C)C)cc1O,–,?,–,3.16µM,–,?
O=C1C(=O)c2ncccc2-c2cccnc21,·,·,16µM,·,–,·
C[C@H]1C(=O)N(S(=O)(=O)c2ccccc2[N+](=O)[O-])[C@H]1c1ccc(-c2ccccc2)cc1,–,·,–,·,·,–
CC(=O)N1CCN(Cc2ccc(Br)s2)CC1,–,–,–,?,–,–
COc1ccccc1C1CC(=O)Oc2cc(C)c(Cl)cc21 (centres undefined),–,·,–,?,–,–
O=c1nc2c(O)cccn2c2c1c(=O)[nH]c1ccccc12,–,11µM,7.9µM,–,?,–
O=C1N/C(=N\S(=O)(=O)c2ccccc2)S/C1=C\c1cc([N+](=O)[O-])ccc1O,·,·,–,·,–,–
SMILES,RECQ1 helicase,JMJD2E inh,BLM inh,L3MBTL1 inh,GCN5L2 inh,APE1 inh
CC[C@@]1([C@@H]2O[C@@H]([C@H]3O[C@@](O)(CO)[C@H](C)C[C@@H]3C)C[C@@H]2C)CC[C@H]([C@]2(C)CC[C@]3(C[C@H](O)[C@@H](C)[C@@H]([C@@H](C)[C@@H](OC)[C@H](C)C(=O)O)O3)O2)O1 (stereo in doubt),·,·,·,·,·,–
COc1cc(Nc2nc3ccccc3c3nnc(C)n23)cc(OC)c1,·,·,–,·,–,·
CCc1ccccc1NC(=O)CCS(=O)(=O)c1ccc(Br)cc1,·,·,–,·,–,–
O=c1c(O)c(-c2ccc(O)c(O)c2)oc2ccccc12,2.2µM,10µM,–,·,·,?
Cc1nc2ccc(N=NC3=C(O)CC(C)(C)CC3=O)cc2s1,–,–,–,–,–,–
COc1ccc(C2=Nn3c(nnc3-c3ccccc3Cl)SC2)cc1O[C@H]1CCOC1,·,·,·,·,·,–
Cc1ccc(S(=O)(=O)NCC(=O)N/N=C/c2ccccc2O)cc1,–,25µM,–,–,–,–
CC1=CC(=Nc2c(C)n(C)n(-c3ccccc3)c2=O)C=CC1=O,–,1.8µM,–,–,–,–
CCCn1c(-c2ccc(F)cc2)nc2c(NCCCN(C)C)nc(C)nc21,–,?,–,·,·,–
Cc1[nH][nH]c(=O)c1C(c1ccc(-c2cccc(C(=O)O)c2)o1)c1c(C)[nH][nH]c1=O,?,–,–,25.1µM,–,17.8µM
Oc1c(Cl)ccc(Cl)c1Cl,–,·,·,·,·,–
C=CCn1c(COc2ccc(F)cc2)nnc1SCC(=O)NC1CCS(=O)(=O)C1 (centres undefined),·,·,·,–,–,–
COc1ccc(CCN(C)CCC(=O)Nc2cc(C)ccc2C)cc1OC,–,–,–,–,1.6µM,–
COc1ccccc1CNc1ccc(N2CCCCC2)cc1,–,20µM,–,?,–,–
CCOc1ccc(CNc2ccc(N3CCCC3)cc2)cc1,–,16µM,–,?,–,–
O=C1c2c([N+](=O)[O-])cc([N+](=O)[O-])cc2S(=O)N1Cc1ccccc1 (centres undefined),–,?,–,·,28.2µM,–
Nc1ccccc1N=Nc1ccccc1N,·,·,–,8.9µM,–,–
CC(C)(C)OC(=O)N[C@H](C(=O)OC(C)(C)C)c1ccc2c(c1)OCO2,·,·,·,–,–,–
CC(COc1ccc(C(C)C)cc1)NC(=O)c1ccc(Br)o1 (centres undefined),·,·,–,·,–,?
O=C(O)c1ccccc1N/N=C/c1c(Sc2nnnn2-c2ccccc2)nc2ccccn2c1=O,?,–,–,–,–,35µM
